{"source": "ChEMBL document CHEMBL3988442", "about": "“University of Dundee, Small-Polar-MMV Screening Library” (2021)", "note": "Out of some 48,000 compounds screened, about 13,000 (27%) showed an effect of 50% or more. Some of the results follow.", "data": [{"test_system": "Wolbachia pipientis", "experiment": "Anti-Wolbachia Cell-Based Screen", "type": "functional", "set-up": "scale not given: in the data most compounds retested in dose-response had high values", "details": "5 µM", "units": {"Percent Effect": "%"}, "values": [{"smiles": "CCN(CC)c1nc2sc(C(=O)NCC(=O)OC)cc2s1", "Percent Effect": -6.557}, {"smiles": "CC(=O)c1c(F)cccc1N1CCC(NS(=O)(=O)c2ccccc2)CC1", "Percent Effect": -17.75}, {"smiles": "CCC(C)n1cnc(S(=O)(=O)N(C)C)c1", "note": "(stereo unspecified)", "Percent Effect": -2.659}, {"smiles": "Cc1cc(CN2CCN(C(C)C(=O)NCc3cccs3)CC2)no1", "note": "(stereo unspecified)", "Percent Effect": -4.683}, {"smiles": "COC1COC2(CCN(C(=O)c3ncccn3)CC2)C1", "note": "(stereo unspecified)", "Percent Effect": -17.92}, {"smiles": "CC(C)[C@H](NS(C)(=O)=O)C(=O)NCc1cc(-c2ccco2)n[nH]1", "Percent Effect": 84.23}, {"smiles": "Cc1ccc(CNC(=O)N2CCN(S(C)(=O)=O)CC2)n1C", "Percent Effect": -9}, {"smiles": "OC(CN1CCC(c2ccn[nH]2)CC1)c1ccccc1F", "note": "(stereo unspecified)", "Percent Effect": 96.43}, {"smiles": "O=C(c1ccncc1)N1CCC2(CC1)CCN(C(=O)c1cccnc1)C2", "Percent Effect": 102.3}, {"smiles": "Cn1ncc2c1CN(C(=O)Cc1ccccn1)CC2COCC1CC1.O=C(O)C(F)(F)F.O=C(O)C(F)(F)F", "note": "(stereo unspecified)", "Percent Effect": -6.419}, {"smiles": "COc1cccc(CN(Cc2ccco2)Cc2cnc(C)n2C)c1.O=C(O)CC(O)(CC(=O)O)C(=O)O", "Percent Effect": 133.7}, {"smiles": "O=S(=O)(Cc1ccccc1)c1nnc(N2CCOCC2)s1", "Percent Effect": 4.64}, {"smiles": "COc1ccc(OC)c(C(O)CN2CCN(c3cccc(C)c3)CC2)c1", "note": "(stereo unspecified)", "Percent Effect": 116.6}, {"smiles": "O=C(O)C(F)(F)F.c1csc(CN2CCc3ncnc(C4CCOC4)c3CC2)n1", "note": "(stereo unspecified)", "Percent Effect": 8.568}, {"smiles": "Cc1cc(CN2CCN(C(C)c3nc(C(C)C)no3)CC2)no1", "note": "(stereo unspecified)", "Percent Effect": 1.416}, {"smiles": "CCc1cnc(N2C[C@H]3CN(Cc4csc(C)n4)C(=O)[C@H]3C2)nc1.O=C(O)C(F)(F)F", "Percent Effect": -9.51}, {"smiles": "O=C(Cc1cccs1)NCC(=O)Nc1cn[nH]c1", "Percent Effect": -3.119}, {"smiles": "O=S(=O)(Nc1ccc(N2CCOCC2)cn1)c1cccc(F)c1", "Percent Effect": 2.193}, {"smiles": "FC(F)(F)Cc1noc(CN2CCCC2c2noc(C3CC3)n2)n1", "note": "(stereo unspecified)", "Percent Effect": 0.1706}, {"smiles": "OC[C@@H]1CCCN1c1nccc(-c2c[nH]nc2-c2ccncc2)n1", "Percent Effect": 132.9}, {"smiles": "CCC(C)C(=O)NCc1ccc(-n2cncn2)nc1", "note": "(stereo unspecified)", "Percent Effect": -5.498}, {"smiles": "Cc1cnc(C(=O)N2C[C@H]3CCCC(OCc4cccnc4)[C@H]3C2)cn1", "note": "(stereo partly specified)", "Percent Effect": -8.577}, {"smiles": "Cc1ccc(Cc2cnc(C3CCNCC3)cn2)cc1.Cl", "Percent Effect": 94.42}, {"smiles": "CCNc1cc2c(nn1)CCN(C(=O)CCc1c(C)noc1Cl)C2", "Percent Effect": 92.82}, {"smiles": "O=C(NC1CCS(=O)(=O)C1)c1sccc1OC(F)F", "note": "(stereo unspecified)", "Percent Effect": 15.29}, {"smiles": "COCCNC(=O)C1CN(C(N)=O)Cc2ccnn2C1", "note": "(stereo unspecified)", "Percent Effect": 100.3}, {"smiles": "COCCN(C/C=C/c1ccccc1)Cc1nccs1", "Percent Effect": -13.78}, {"smiles": "c1ccc(Cc2nnc([C@H]3CCN(C4CCCCC4)C3)o2)cc1", "Percent Effect": 3.661}, {"smiles": "O=C(CCNC(=O)c1ccoc1)Nc1cc(F)cc(F)c1", "Percent Effect": -8.538}, {"smiles": "Cc1ccc(CNc2ccc(N3CCC(CO)CC3)cn2)o1", "Percent Effect": -69.41}, {"smiles": "CCN(CC)CCc1nc2c([nH]1)CC(c1ccc(Cl)cc1)CNC2=O", "note": "(stereo unspecified)", "Percent Effect": -9.032}, {"smiles": "COCCO[C@H]1CCN(c2cc(OC)ncn2)[C@H]1Cc1cnn(C)c1", "Percent Effect": -1.257}, {"smiles": "CC(C)Sc1ccc(C(C)NC(=O)CNS(C)(=O)=O)cc1", "note": "(stereo unspecified)", "Percent Effect": -8.082}, {"smiles": "NC(=O)NCC(=O)N1CCC2(CC1)c1ccccc1CC2O", "note": "(stereo unspecified)", "Percent Effect": -7.297}, {"smiles": "CCOCCNC(=O)c1cc(COc2cncc(Cl)c2)on1", "Percent Effect": -4.955}, {"smiles": "O=C(O)c1ccc(CCNC(=O)C2(c3ccccc3)CC2)cc1", "Percent Effect": 2.318}, {"smiles": "Cc1cccc(NC(=O)N2CCCn3cnc(CN4CCCC4)c3C2)c1.O=C(O)C(F)(F)F", "Percent Effect": -10.04}, {"smiles": "N#CCCN(Cc1ccco1)C(=O)Cc1ccc(-n2cnnn2)cc1", "Percent Effect": -12.81}, {"smiles": "COc1ccc2c(c1)CCCN2C(=O)NCCc1cnn(C)c1", "Percent Effect": -4.065}, {"smiles": "Cc1cc(NC(=O)CN2C(=O)CC(C)(C)c3ccccc32)no1", "Percent Effect": 116.9}, {"smiles": "CN(C)C(=O)N1CC2(CCOCC2)c2cc(NS(=O)(=O)C3CC3)ccc21", "Percent Effect": -3.56}, {"smiles": "CC(C)NC(=O)c1cccc(Oc2ccc3nncn3n2)c1", "Percent Effect": 131.1}, {"smiles": "CS(=O)(=O)N1CC2(CCN(C3CCCCC3)CC2)Cc2ccccc21", "Percent Effect": 114.5}, {"smiles": "CCNC(=O)[C@@H]1C[C@@H](NC(=O)c2ccsc2)CN1CCCSC", "Percent Effect": 107.8}, {"smiles": "CCn1c(C2CCCN(Cc3ccc4ccccc4n3)C2)nn(C)c1=O", "note": "(stereo unspecified)", "Percent Effect": 31.19}, {"smiles": "CC(NC(=O)CCCc1ccc(Cl)cc1)c1nnn[nH]1", "note": "(stereo unspecified)", "Percent Effect": -9.693}, {"smiles": "Cc1nc(-c2cccc(C(=O)N(C)CC(C)O)c2)cs1", "note": "(stereo unspecified)", "Percent Effect": -6.133}, {"smiles": "Cc1cccc(CNC2CC3(CCN(CCO)CC3)c3ccccc32)n1.O=C(O)C(F)(F)F.O=C(O)C(F)(F)F", "note": "(stereo unspecified)", "Percent Effect": 121.3}, {"smiles": "Cc1cc(NC(=O)CN(C)CC2CCCN2c2cccnn2)n(C)n1", "note": "(stereo unspecified)", "Percent Effect": -5.162}, {"smiles": "O=C(O)[C@@H]1CN(C(=O)c2ccc(O)cc2)C[C@H]1c1cccc(F)c1", "Percent Effect": 133.5}, {"smiles": "COc1ccc(OCCCN2CCOC(Cn3cccn3)C2)cc1", "note": "(stereo unspecified)", "Percent Effect": 1.876}, {"smiles": "CCS(=O)(=O)CC(C)N(C)C(=O)NCCc1cccc(F)c1F", "note": "(stereo unspecified)", "Percent Effect": -8.987}, {"smiles": "CC(C)N1CCN(C(=O)C(C)n2cncn2)CC1", "note": "(stereo unspecified)", "Percent Effect": 90.2}, {"smiles": "NC(=O)C1CCN(C(=O)c2cccc(CN3CCOCC3)c2)CC1", "Percent Effect": -12.72}, {"smiles": "CC(C)C(=O)NCc1ccccc1NS(=O)(=O)c1ccccc1", "Percent Effect": -3.24}, {"smiles": "Cc1cc(C(=O)NCCN2CCCCC2)nn1C(C)(C)C", "Percent Effect": 88.73}, {"smiles": "Cc1cc(=O)n(CC(=O)NCC2CCCO2)c(-c2cccc(Cl)c2)n1", "note": "(stereo unspecified)", "Percent Effect": 14.67}, {"smiles": "CSCc1cccc(S(=O)(=O)NCc2cnn(C)c2C)c1", "Percent Effect": -8.017}, {"smiles": "Cc1cccc(=O)n1CCCNc1nc(N(C)C)nc2c1CCNC2", "Percent Effect": 32.54}, {"smiles": "CC(=O)N1C[C@@H](F)[C@@H](OCc2nc3ccccc3o2)C1", "Percent Effect": -12.47}, {"smiles": "CC(NC(=O)N1CCN(c2cccs2)CC1)c1ccc(C#N)cc1", "note": "(stereo unspecified)", "Percent Effect": -13.59}, {"smiles": "COCCNS(=O)(=O)c1ccc2c(c1)CCN(C(=O)c1cncn1C)C2", "Percent Effect": -12.86}, {"smiles": "Cc1ncsc1C(=O)NC1CCN(CC(=O)NCc2ccccc2)CC1", "Percent Effect": 0.6366}, {"smiles": "CC(C)(C)c1coc([C@@H]2COCCN2CC2CC2)n1", "Percent Effect": -8.42}, {"smiles": "Cc1ccc(CC(=O)N2CCOC(c3nc(C(C)(C)C)n[nH]3)C2)cn1", "note": "(stereo unspecified)", "Percent Effect": 10.27}, {"smiles": "CC1Cc2ccccc2N1Cc1occc1C(=O)O", "note": "(stereo unspecified)", "Percent Effect": -32.9}, {"smiles": "CSc1ncccc1C(=O)NCCC(O)c1cc(C)oc1C", "note": "(stereo unspecified)", "Percent Effect": -1.719}, {"smiles": "O=C(CCc1cscn1)NS(=O)(=O)c1ccc2ccccc2c1", "Percent Effect": 3.955}, {"smiles": "CCn1cc(NC(=O)NCCc2ccc3c(c2)OCCO3)cn1", "Percent Effect": 126.5}, {"smiles": "CSC(C)C(=O)N(C)C1CCN(c2ccc(Cl)cc2)CC1", "note": "(stereo unspecified)", "Percent Effect": -5.322}, {"smiles": "CCn1cnnc1C1CCN(C(=O)c2cc(OC)ccc2OC)CC1", "Percent Effect": 101}]}]}
